A selection: hits, their analogues and other compounds. The true share with any hit is near 6.2%.
Cardio protect: protects H9c2 cardiomyocytes from peroxide injury | AID 588492 | H2O2 injury protection, ATPLite, 2 h | protection from H2O2 cell death, % at 20 µM | actives 0.63% (n = 360,000);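 active = compounds giving at least 50% protection of heart cells from peroxide-induced death in the single-dose screen, raw or plate-pattern-corrected value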;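 note: 0% = DMSO wells with peroxide and 100% = DMSO wells without peroxide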
NTR1 agonist: activates human neurotensin receptor 1; NTR1-U2OS beta-arrestin-GFP spot imaging, agonist mode; activation, % at 20 µM; actives 0.17% (n = 330,000);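 active = activation at or above 40% of the spot to cytoplasm intensity ratio, with at least 20 cells analyzed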;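 note: 0% = DMSO without peptide and 100% = 100 nM NTR1 peptide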
Mot1-301 SUMO: inhibitors of SUMOylation pathway: yeast Mot1-301 growth rescue; S. cerevisiae Mot1-301 growth rescue, ATP luminescence, 38.5C; percent above DMSO median, 100 means doubled; growth rescue, % at 18.8 µM; actives 1% (n = 320,000);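 active = every valid replicate shows activation above 250% relative to neutral control wells; inactive = the rest, any valid replicate at or below 250%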;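 note: OY570 slx delta 5 strain wells were the positive control but not used for scaling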
NR3A LBD binder: modulators (binders) of human NR3A ligand-binding domain | NR3A LBD differential scanning fluorimetry, Tm shift; 0% = protein alone, 100% = glycine-bound protein | Tm shift relative to glycine control, % at 25 µM | actives 2.5% (n = 340,000);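 active = melting temperature shift of at least 10% of the positive control shift, at one fixed dose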
AHR act: activators of human aryl hydrocarbon receptor | AHR-responsive luciferase reporter cells, luminescence | activation, % at 5 µM | actives 2.5% (n = 320,000); in the data active = activation above about 47%;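 note: 0% = vehicle wells and 100% = reference agonist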
Target sequence (P35869 whole entry, looked up): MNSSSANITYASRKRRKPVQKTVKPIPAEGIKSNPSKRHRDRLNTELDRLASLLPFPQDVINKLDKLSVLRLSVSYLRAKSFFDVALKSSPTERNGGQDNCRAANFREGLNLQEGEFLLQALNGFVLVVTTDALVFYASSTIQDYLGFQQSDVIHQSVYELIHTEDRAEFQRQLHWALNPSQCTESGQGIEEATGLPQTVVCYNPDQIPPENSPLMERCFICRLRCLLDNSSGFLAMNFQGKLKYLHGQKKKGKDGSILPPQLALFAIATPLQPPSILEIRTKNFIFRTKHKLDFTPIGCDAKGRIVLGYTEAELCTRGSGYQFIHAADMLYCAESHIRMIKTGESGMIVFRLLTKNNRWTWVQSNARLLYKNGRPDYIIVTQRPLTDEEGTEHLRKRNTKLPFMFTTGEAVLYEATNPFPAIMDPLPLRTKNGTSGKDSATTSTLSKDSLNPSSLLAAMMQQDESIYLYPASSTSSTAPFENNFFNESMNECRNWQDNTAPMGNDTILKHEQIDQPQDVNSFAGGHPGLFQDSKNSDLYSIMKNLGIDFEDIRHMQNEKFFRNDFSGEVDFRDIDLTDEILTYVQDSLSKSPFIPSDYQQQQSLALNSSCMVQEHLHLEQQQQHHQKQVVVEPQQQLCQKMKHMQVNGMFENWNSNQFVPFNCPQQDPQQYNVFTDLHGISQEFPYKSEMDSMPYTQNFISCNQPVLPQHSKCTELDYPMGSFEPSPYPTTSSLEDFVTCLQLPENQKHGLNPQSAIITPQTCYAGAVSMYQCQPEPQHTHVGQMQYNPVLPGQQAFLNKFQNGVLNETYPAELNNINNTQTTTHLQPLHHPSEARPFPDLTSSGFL
AI-2 QS mod: Vibrio harveyi AI-2 quorum sensing modulation; Vibrio harveyi JMH597 AI-2 luminescence/OD600 ratio, 9 h; hits give low values; strain lacks LuxN and CqsS sensors; 0 = neutral-control median; activity change, % at 7.5 µM; AID 2094; actives 0.4% (n = 300,000); in the data active = activity change below about -75%, passing the limit was not always enough;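 note: luminescence divided by OD600 gain over 9 h not by final OD600 alone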
* marks the source's active call; other numbers are inactive results; i = inactive; . = no result given.

SMILES	Cardio protect	NTR1 agonist	Mot1-301 SUMO	NR3A LBD binder	AHR act	AI-2 QS mod
CCOC(=O)[C@@H]1[C@H]2COc3cc(OC)ccc3[C@@H]2N2C(=O)N(c3cccc(F)c3)C(=O)[C@@]12C	-0.4	-0.5	2.0	-0.8	50.5*	24.2
CC(C)=CCc1c(O)cc2oc3c(CC=C(C)C)c(O)c(O)c(CC=C(C)C)c3c(=O)c2c1O	-15.0	3.9	14.2	6.0	8.0	-1.9
O=C(CCN1C(=O)/C(=C\c2ccc(F)cc2)SC1=S)Nc1ccc(O)cc1	-11.7	1.6	-7.8	8.5	-0.2	29.1
CC(C)(C)S(=O)N1Cc2cn(Cc3ccccc3)c(=O)cc2[C@H]1CCO (stereo partly specified)	4.0	.	.	1.2	.	.
CCN1CCN(c2ccc(S(=O)(=O)N3CCOCC3)cc2NC(=O)c2ccc(Cl)s2)CC1	-1.1	-1.5	5.2	1.5	-1.5	2.6
COc1ccccc1N=NNc1ccccc1OC	0.3	.	.	.	.	.
COc1cc(/C=C/C(=O)c2cccc([N+](=O)[O-])c2)cc(OC)c1OC	3.0	18.4	12.7	-0.2	2.9	1.9
COc1ccc2nc(NC(=O)C3CCCN(S(=O)(=O)c4cccs4)C3)sc2c1 (stereo unspecified)	-0.1	-1.9	1.6	-5.1	71.4*	22.8
C[C@@H]1CN([C@H](C)CO)C(=O)c2cc(NC(=O)Nc3ccc(C(F)(F)F)cc3)ccc2O[C@H]1CN(C)S(=O)(=O)c1cccs1	-3.4	7.2	-16.3	17.4*	0.1	.
COc1cc2nc(Nc3cccc(F)c3)nc(N)c2cc1OC	46.5	1.4	-10.9	17.4*	32.6	2.0
Nc1ccc(-c2nc3c(Cl)c(N)ccc3[nH]2)cc1	18.4	0.8	4.9	8.4	59.9*	12.6
COc1ccccc1CC(=O)N1CCN(c2ccccc2)CC1	-3.7	0.6	15.2	2.1	-1.6	7.4
CCOc1ccc(NC(=O)c2cc(S(=O)(=O)N3CCCCC3)c[nH]2)cc1	-19.4	-2.2	76.5	-1.8	48.0*	12.9
COc1ccc(/C=N/NC(=O)c2c(Br)cnn2C)c2ccccc12	3.5	0.8	-12.9	-9.9	4.8	11.4
O=C(NCCO)c1ccc(-c2cnc3cccnn23)cc1	0.7	.	.	.	.	.
O=C(Nc1ccc(S(=O)(=O)NC2=NCCCCC2)cc1)c1cc(S(=O)(=O)N2CCOCC2)ccc1F	-5.1	-0.4	-7.6	21.8*	20.7	18.1
O=C(NC(=S)Nc1ccc(O)cc1)c1ccccc1Cl	-5.1	1.7	-3.9	16.2*	22.6	17.7
Cc1ccc(O)c(NC(=O)c2ccc3c(c2)C(=O)N(CC(C)C)C3=O)c1	-12.1	-0.4	47.0	0.3	73.3*	1.3
N#C/C(=N\Nc1ccc(Cl)cc1)C(N)=S	-17.7	4.0	46.9	-1.3	59.0*	21.9
O=C(CCSC1=NCCCN1)c1ccc(F)cc1	-19.1	.	.	0.0	.	.
Cc1nc(Nc2cc(F)ccc2C)c2nnn(Cc3ccccc3)c2n1	2.6	0.5	21.4	0.3	7.1	.
O=C(Nc1ccc2c(c1)Cc1ccccc1-2)c1ccncc1	-4.1	3.2	501.2	18.4*	-0.1	0.6
O=S(=O)(Nc1ccc(-n2cccc2)cc1)c1ccc(Cl)c(Cl)c1	-1.5	13.3	101.5	34.7*	-2.2	32.9
O=C(Cc1ccc(Cl)cc1)N1CCN(c2ccccc2)CC1	1.1	-0.2	-0.7	0.1	6.7	13.9
COc1ccc(NC(=O)CSc2ccc3nnc(CCNC(=O)c4ccccc4)n3n2)cc1OC	5.8	0.7	-2.8	-3.3	3.5	20.5
COC(=O)c1ccc(C)c(NC(=O)CCCN2C(=O)NC(C)(C)C2=O)c1	-1.9	-2.0	-13.2	1.4	-0.8	.
COc1cccc(CN(CCC(C)C)S(=O)(=O)c2cc(Br)ccc2Br)c1	-11.4	.	.	15.4*	.	.
CCOC(=O)c1ccc(NC(=O)Nc2ccc3c(c2)OCCO3)cc1	-14.5	-0.2	-22.5	14.2*	1.9	3.6
Cc1cn([C@H]2C[C@H](O)[C@@H](CNCc3cnc(N4CCOCC4)s3)O2)c(=O)[nH]c1=O	-5.4	.	.	.	.	.
NC(=O)c1cccc(-c2coc3c(C(=O)NCCc4ccccc4)cccc23)c1	59.8*	.	.	.	.	.
